HP1b chromo inh – HTS for Inhibitors of HP1-beta Chromodomain Interactions with Methylated Histone Tails; AlphaScreen HP1-beta / biotin-H3K9me3 peptide binding; Chromobox protein homolog 1 (Homo sapiens), P83916; Potency, µM (doses to about 114 µM), actives largely listed as inhibitors; 390,000 compounds, 0.56% hits; AID 540317, 2011; further: nearly all actives have a fitted effect of over 70% in size
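Compound inhibition of the preformed complex between 50 nM HP1-beta and 50 nM biotinylated H3K9me3 peptide was read by AlphaScreen. Buffer was PBS pH 7.4 with 0.01% Tween-20. Incubations ran 30 min at room temperature, with 10 ug/mL donor/acceptor beads.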
Six1-Eya2 blk – qHTS Assay for Inhibitors of the Six1/Eya2 Interaction; AlphaScreen GST-Six1/His-Eya2 binding, biochemical; active compounds read low; activity change, % (concentration not given with the values); Homeobox protein SIX1 (Homo sapiens) + Protein phosphatase EYA2 (Homo sapiens), …; 360,000 compounds, 0.56% hits; AID 651725, 2012; in the data active means activity change below about -65%; inconclusive means mostly about -30% to -63%
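GST-Six1 + His-Eya2 (5X stock: 250/500 nM); Tris pH 8.0, 300 mM NaCl, 0.05% BSA, 0.02% Tween 20; GSH donor/Ni acceptor beads; 1 h 37 °C dark; AlphaScreen readout.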
JMJD2A Tudor – qHTS Assay for Inhibitors of JMJD2A-Tudor Domain. Lysine-specific demethylase 4A (Homo sapiens), O75164. AlphaScreen JMJD2A-Tudor / H3K4me3 peptide binding. Potency, µM (top dose mostly 114 µM), most hits filed as inhibitors. 390,000 compounds, 4.4% hits. AID 504339, 2011; further: nearly all actives have a fitted effect of over 50% in size
CtBP-E1A blk – qHTS Assay for Inhibitors of the CtBP/E1A Interaction. CtBP / adenovirus E1A interaction (AlphaScreen). AlphaScreen GST-E1A/His-CtBP binding, 1536-well; active compounds read low. activity change, % (concentration not given with the values). 340,000 compounds, 0.49% hits. AID 651724, 2012; in the data active means activity change below about -65%; inconclusive means mostly about -30% to -63%
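Homogeneous bead-based format: GST-tagged E1A captured on glutathione donor beads, His-tagged CtBP on nickel acceptor beads; compounds precede bead addition by 2 h at 37 °C.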
BAZ2B block – qHTS Assay for Inhibitors of BAZ2B; AlphaScreen BAZ2B-H3K14Ac peptide displacement; Bromodomain adjacent to zinc finger domain protein 2B (Homo sapiens), Q9UIF8; 360,000 compounds, 4.4% hits; Potency, µM (series often up to 114 µM), hits mostly inhibitors; further: nearly all actives have a fitted effect of over 60% in size
Target sequence (Q9UIF8 whole entry, looked up, the tested form may be a part): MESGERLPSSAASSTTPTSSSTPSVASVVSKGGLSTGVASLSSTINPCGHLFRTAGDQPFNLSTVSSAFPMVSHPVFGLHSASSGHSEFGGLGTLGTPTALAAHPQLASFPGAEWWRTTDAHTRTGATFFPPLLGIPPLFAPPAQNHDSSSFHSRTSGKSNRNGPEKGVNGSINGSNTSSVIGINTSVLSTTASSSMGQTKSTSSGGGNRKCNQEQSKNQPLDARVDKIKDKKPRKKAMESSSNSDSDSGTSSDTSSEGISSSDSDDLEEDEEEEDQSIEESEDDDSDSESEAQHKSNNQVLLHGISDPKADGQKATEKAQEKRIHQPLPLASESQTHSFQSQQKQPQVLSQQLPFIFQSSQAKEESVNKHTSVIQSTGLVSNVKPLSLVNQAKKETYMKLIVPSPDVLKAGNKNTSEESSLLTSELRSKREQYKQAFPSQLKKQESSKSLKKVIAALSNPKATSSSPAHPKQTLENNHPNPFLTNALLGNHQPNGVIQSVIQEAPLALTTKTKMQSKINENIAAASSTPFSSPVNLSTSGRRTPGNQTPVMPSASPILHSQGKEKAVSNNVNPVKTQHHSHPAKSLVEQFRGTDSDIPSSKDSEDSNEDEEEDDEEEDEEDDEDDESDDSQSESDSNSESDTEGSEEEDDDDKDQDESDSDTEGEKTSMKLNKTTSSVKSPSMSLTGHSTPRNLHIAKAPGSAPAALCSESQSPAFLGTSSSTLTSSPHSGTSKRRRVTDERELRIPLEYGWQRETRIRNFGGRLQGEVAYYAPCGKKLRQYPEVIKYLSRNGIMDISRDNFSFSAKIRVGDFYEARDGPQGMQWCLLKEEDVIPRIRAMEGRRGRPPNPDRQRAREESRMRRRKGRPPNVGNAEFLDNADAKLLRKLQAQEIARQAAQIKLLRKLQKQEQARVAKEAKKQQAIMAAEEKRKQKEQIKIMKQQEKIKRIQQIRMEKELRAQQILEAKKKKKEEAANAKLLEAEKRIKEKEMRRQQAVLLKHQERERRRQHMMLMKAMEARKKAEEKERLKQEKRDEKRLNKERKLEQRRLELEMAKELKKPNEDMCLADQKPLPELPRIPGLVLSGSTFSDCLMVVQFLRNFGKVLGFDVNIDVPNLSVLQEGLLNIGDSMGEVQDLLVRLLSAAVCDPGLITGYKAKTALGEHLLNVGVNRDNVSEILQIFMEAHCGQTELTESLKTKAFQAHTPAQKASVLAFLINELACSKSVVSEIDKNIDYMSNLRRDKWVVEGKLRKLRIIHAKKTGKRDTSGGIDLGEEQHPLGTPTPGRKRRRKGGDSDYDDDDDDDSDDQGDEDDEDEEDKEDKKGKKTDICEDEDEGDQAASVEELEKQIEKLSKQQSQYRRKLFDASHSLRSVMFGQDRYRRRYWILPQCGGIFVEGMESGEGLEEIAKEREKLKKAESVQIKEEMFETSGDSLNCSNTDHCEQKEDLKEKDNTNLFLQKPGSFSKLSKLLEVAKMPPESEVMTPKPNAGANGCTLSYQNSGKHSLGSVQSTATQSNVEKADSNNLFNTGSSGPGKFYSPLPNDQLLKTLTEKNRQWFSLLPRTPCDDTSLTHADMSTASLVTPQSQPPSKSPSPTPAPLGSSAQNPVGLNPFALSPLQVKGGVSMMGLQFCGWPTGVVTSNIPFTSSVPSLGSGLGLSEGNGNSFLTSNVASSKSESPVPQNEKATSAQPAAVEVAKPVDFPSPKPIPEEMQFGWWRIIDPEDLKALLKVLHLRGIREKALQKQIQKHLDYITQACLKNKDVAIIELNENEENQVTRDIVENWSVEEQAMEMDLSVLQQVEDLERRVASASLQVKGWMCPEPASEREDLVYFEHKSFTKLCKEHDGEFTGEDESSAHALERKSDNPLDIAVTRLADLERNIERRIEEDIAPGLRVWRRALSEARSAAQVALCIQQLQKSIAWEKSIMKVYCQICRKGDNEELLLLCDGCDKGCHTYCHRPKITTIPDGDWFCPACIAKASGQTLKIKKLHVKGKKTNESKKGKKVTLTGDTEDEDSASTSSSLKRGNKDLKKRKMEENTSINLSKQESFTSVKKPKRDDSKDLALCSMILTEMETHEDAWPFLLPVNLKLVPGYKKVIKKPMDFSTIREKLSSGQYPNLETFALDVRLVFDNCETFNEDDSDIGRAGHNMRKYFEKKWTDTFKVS
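AlphaScreen displacement of biotin-H3(5-23)K14Ac peptide (50 nM final) from BAZ2B (50 nM final) in PBS pH 7.4, 0.01% Tween-20; complex preformed 30 min RT, then compounds (top 110 uM) 30 min RT, beads 20 min dark.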
G9a block – qHTS Assay for Inhibitors of Histone Lysine Methyltransferase G9a; Histone-lysine N-methyltransferase EHMT2 (Homo sapiens), Q96KQ7; G9a H3K9 monomethylation, AlphaScreen, 2 h; Potency, µM (top dose mostly 102 µM), hits mostly inhibitors; 350,000 compounds, 8.8% hits; AID 504332, 2011; further: nearly all actives have a fitted effect of over 75% in size
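Quantitative HTS format: methyltransferase activity on a biotin-tagged H3K9 peptide is measured by AlphaScreen, using a rabbit anti-monomethyl-H3K9 antibody with streptavidin donor and anti-IgG acceptor beads. Final levels are 20 nM enzyme, 500 nM peptide, 20 uM SAM; 2 h RT.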
Hits are given with their value; - = inactive; ? = inconclusive; . = not tested or not shown; [ ] = dose if it differs, or a comment. This is a sample that favours compounds with a hit; in the whole collection about 10% have one here. Unless noted, the call rests on the fitted dose curve; in most records, active means well fitted inhibition curve with a large enough effect; inconclusive means small, poorly fitted or top-dose-only effect; inactive means no such curve, though single readings can be large or run the other way.

SMILES | HP1b chromo inh | Six1-Eya2 blk | JMJD2A Tudor | CtBP-E1A blk | BAZ2B block | G9a block
COCCCNC(=S)N/N=C/c1ccc(O)cc1 | - | - | - | . | - | -
COc1ccc(N=C2S/C(=C\c3cc(C)n(C)c3C)C(=O)N2CC(C)C)cc1 | ? | ? | 39.8µM | - | ? | -[12.7 µM]
CC(=O)C(Cl)C(=O)Nc1ccccc1 (stereo not drawn) | - | - | - | - | - | 45µM
COc1cc(/C=N/N(C)c2ccccc2)cc(Cl)c1O | 22µM | - | 25µM | - | 45µM | ?
CC(C)(C)N=C1NN=C(c2cc3ccccc3o2)CS1 | - | - | - | - | ? | 40µM
O=C(OCc1ccc(Br)cc1)c1cccnc1 | - | - | - | - | - | .
Oc1ccc(/C=N/N=C/c2ccc(O)c(O)c2)cc1O | - | - | 7.94µM | - | 10µM | 35.5µM
CCC(=O)Nc1ccc(C(=O)CSc2nnc(-c3ccccc3F)n2C2CC2)cc1 | - | - | - | - | - | ?
Cc1oc(-c2ccc(C(=O)NCc3ccccc3)cc2)nc1CN1CCc2ccccc21 | - | . | ? | . | ? | -[12.7 µM]
C=CCn1c(SCCOC)nc2c1c(=O)[nH]c(=O)n2C | - | - | - | - | - | 39.8µM
Cc1ccc(N2C(=O)c3ccccc3C2Nc2ccc(S(=O)(=O)N3CCCCC3)cc2)nc1 (stereo not drawn) | - | - | - | - | - | ?
CC(=O)N1N=C(c2ccc3nccnc3c2)CC1c1ccccc1 (stereo not drawn) | - | - | - | - | - | -
Cc1cccc(CNc2ccnc(-c3cccc(C#N)c3)n2)c1 | . | . | . | . | . | -[0.501 µM]
COc1cccc(CNC(=O)c2cc3c(=O)oc4ccc(C)cc4c3s2)c1 | - | . | - | . | - | -
CCN(CC)c1ccc(/C=N/N2CCN(c3ccccn3)CC2)cc1 | - | - | - | - | - | 56µM
CCCCn1c(=O)c2oc3ccccc3c2n(Cc2cccc(C)c2)c1=O | - | . | - | . | - | -
O=C(C1CC1)N1CCN(c2ccc(O)cc2)CC1 | ? | - | 79.4µM | - | - | 25.1µM
COc1ccc(CCNC(=O)c2oc(=O)c3ccccc3c2-c2ccccc2)cc1OC | - | . | - | . | - | -
COC(=O)c1cnn2c(C)c(Cc3c(C)cc(C)cc3C)c(C)nc12 | - | . | - | . | - | -
Cc1ccc(C2C(C#N)=C(N)SC(N)=C2C#N)c(C)c1 | - | - | 89.1µM | - | - | ?
COc1ccc(N2CCN(C(=O)c3cc4cc5ccc(Cl)cc5nc4o3)CC2)cc1 | - | . | - | . | . | -
CC1CCCN(C(=O)CCCn2c(=S)[nH]c3ccccc3c2=O)C1 (stereo not drawn) | - | - | - | - | - | 45µM
COc1ccc(N2C(=O)/C(=C/c3ccc([N+](=O)[O-])cc3)C=C2c2ccccc2)cc1 | 3.2µM | - | 2.8µM | - | 2.2µM | .
Cn1nnnc1SCC(=O)Nc1ccccc1Cl | - | - | - | - | - | -
CCOC(=O)c1ccc(CC(=O)c2ccc(O)c(O)c2O)o1 | ? | - | - | - | 32µM | .
Cc1ccccc1OCC(=O)Nc1nnc(S(=O)(=O)N2CCCCCC2)s1 | - | . | - | . | - | -
Cc1cc(=O)n(CC(=O)O)c2ccccc12 | - | - | - | - | - | -
CCNC(=O)CC1C(=O)N(c2ccc(F)cc2)C(=O)N1Cc1ccc(OC)c(OC)c1 (stereo not drawn) | - | . | - | . | - | -
COc1ccc(N2CCN(C(=O)CN(c3cccc(OC)c3)S(=O)(=O)c3ccccc3)CC2)cc1 | ? | ? | ? | - | ? | 8.9µM
CC1(C)C2CCC(C2)C1(C)NC(=O)CNCc1cccs1 (stereo not drawn) | ? | - | 25µM | . | . | 11µM
